For 40 sequences, sensor-assay potency score (higher = more potent) results are on record in the OligoGym collection.
Note: reference of the scale not given here.

The first assay has as its target COMMD8. The assay can be described thus: pooled miR-30 sensor sort-seq; sequence = guide strand. Particulars: shRNA.
TATTTCTCTTGACAGAGCCTGT displayed a sensor-assay potency score (higher = more potent) of -1.04.

The sequence TATTGCTGCTTTCTCAGCCTGG displayed a sensor-assay potency score (higher = more potent) of -0.453. Still for that read-out and setting: in the case of TTTCTCTTGACAGAGCCTGTTT it was -0.392; in that of TCAACTGCTGAAATATCTCTTC, -0.0513. The same measure, in the same setting: in the case of AACAGTGTGATAATCTTGGTAC it was -0.396.

The target of the next assay is COPE. Described as above. Particulars: shRNA.
TTACGTCGAACAGCTCGTCTAC: the sensor-assay potency score (higher = more potent) was -0.753. The same measure, in the same setting: in the case of TCAGCTGGGACAGGTATCGGTT it was -0.759. The same measure, in the same setting: in the case of TTGACCAGCGTCTCTGGGTAGC it was -0.621; in that of AACAGCTCGTCTACCTCCCCGG, -0.819.

The sequence AAAGTCGTTCTCCTTGGCCTGG yielded a sensor-assay potency score (higher = more potent) of -1.24. The same measure, in the same setting: for TTTACGTCGAACAGCTCGTCTA the value was -1.05. On the same count and under the same terms, in the case of TCATCTCTCGGTCCAGCTCGGC it was -1.47; in that of TTCTCTTCAGCTCCTTCCGGGC, -0.99. Same read-out and setting: in the case of TTCTTTACGTCGAACAGCTCGT it was -0.53. Sequence ATTCTCTTCAGCTCCTTCCGGG returned a sensor-assay potency score (higher = more potent) of -0.00872. On the same count and under the same terms, in the case of TTGATGAAGGGATGGGACCTGT it was -0.268; in that of TTGATAGCTTCACCCGCTGCGC, -1.31.

A further assay concerns the target COPS6. Described as above. As to conditions: shRNA.
With TACTGCTGCATCCACCTCCATC, the sensor-assay potency score (higher = more potent) is -1.31.

For the sequence TTAAACTGCTCCTCCTTGGTGT, the sensor-assay potency score (higher = more potent) was determined as 0.63. Same read-out and setting: in the case of TTGTCAATGATAATCTTCTCTT it was -0.44; in that of TTGTCGGTCGTAGAGGACATTG, -1.74. Still for that read-out and setting: in the case of TTGAACTTGTTCACAAACTGGT it was 0.64. On the same count and under the same terms, in the case of TTGTCTGTGCTGAGCACCGGGA it was -0.77. The sequence AATCTGTCTTGAACTTGTCTGT yielded a sensor-assay potency score (higher = more potent) of -0.335.

The sequence TTCAACTTCAGAAAGAGGGGGC had a sensor-assay potency score (higher = more potent) of 0.785. Still for that read-out and setting: for TTGATCATAAAAATCTGTCTTG the value was 0.185; for TCTGTCTTGAACTTGTCTGTGC, 0.397.

In turn, TCGTAGAGGACATTGAACTTGT yielded a sensor-assay potency score (higher = more potent) of 0.432. The same measure, in the same setting: in the case of TTCCTTGTCAATGATAATCTTC it was -0.166.

A further assay has as its target COPS7A. The assay is described as above. As to conditions: shRNA.
The sequence TTTACTTTAGCAGCCAGGGTGA showed a sensor-assay potency score (higher = more potent) of -0.299. TTATTCTTCTGAGCCTCTGTTA returned a sensor-assay potency score (higher = more potent) of -0.522.

The sequence TTGGTTGGCACGGCTCACCTGC showed a sensor-assay potency score (higher = more potent) of -0.606. Same read-out and setting: for TAGTGTGACAGGATTCTAGGAT the value was 0.596; for TGAACCTAGGATTATCAGCTGG, -0.856. The same measure, in the same setting: for TAATACAATCTATATACCCTTC the value was -0.206; for TACACTTTACTTTAGCAGCCAG, -0.419; for TTCAGCTAAGTAGTCAGCGTAT, -0.555. Same read-out and setting: for TTCTAGGATGAACATGTCCAGT the value was -1.29; for TCTAACATTGGGCATGTCCAGC, -1.04; for TTAGTGGAGGAAGATTCCGGGC, -0.887.
